The record followed here is PubChem BioAssay (NCI).

The nature of test [1]: NCI Yeast Anticancer Drug Screen. Data for the rad50 strain (AID 155).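 Further: 0% = growth of vehicle-only cultures of the same strain.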 To be noted: S. cerevisiae rad50 strain growth inhibition, stronger effect = higher value. The method in brief: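 Yeast carrying a defined DNA repair defect were exposed to test compounds, and growth was compared with vehicle-treated controls to give percent inhibition.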
Test [2] is described as follows: NCI Yeast Anticancer Drug Screen. Data for the mec2-1 strain (AID 157). Conditions: S. cerevisiae mec2-1 strain, stronger effect = higher value. The method in brief: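 Yeast mec2-1 mutant treated with compound. Readout: growth inhibition vs vehicle controls.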
Test [3] in a line: NCI Yeast Anticancer Drug Screen. Data for the sgs1 mgt1 strain (AID 161).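 Further: 0% = growth of cultures given vehicle only.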 Conditions: S. cerevisiae sgs1 mgt1 strain, stronger effect = higher value. The method in brief: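 Read-out: growth inhibition vs vehicle controls. Cells: mutant yeast strain deficient in DNA damage repair.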
The nature of test [4]: NCI Yeast Anticancer Drug Screen. Data for the cln2 rad14 strain (AID 165).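 Further: 0% = growth equal to vehicle treated cultures.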 To be noted: S. cerevisiae cln2 rad14 strain, stronger effect = higher value. The gist of the method: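 cln2 rad14 yeast strain; compound exposure; growth inhibition read vs vehicle controls.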
A short description of test [5]: NCI Yeast Anticancer Drug Screen. Data for the bub3 strain (AID 167). Conditions: S. cerevisiae bub3 mutant strain, stronger effect = higher value. The gist of the method: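 Compounds were applied to a genetically altered yeast strain carrying a cell-cycle control defect. Growth inhibition was scored against vehicle-treated controls.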
The nature of test [6]: NCI Yeast Anticancer Drug Screen. Data for the mlh1 rad18 strain (AID 175). To be noted: S. cerevisiae mlh1 rad18 strain growth inhibition, stronger effect = higher value. The method in brief: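 Yeast w/ defined DNA-repair lesions; compound exposure; growth vs vehicle controls → % inhibition.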
[7] abbreviates: at 5.0 µM (retest, dose inferred, filed as 0.5).
[8] abbreviates: at 50.0 µM (retest, dose inferred, filed as 5.0).

Several values for one entry are separate records, joined by “and”; a condition that tells them apart may be missing. Equal entries are not always repeated. The panel holds about 79,000 compounds, 15% with a hit somewhere; the sample as a whole holds those more often. The source holds several records for some structures; these can differ, active in one and inactive in another. Activity calls are given as the source filed them. No stated cut-off is given here; in the data, active means growth inhibition above about 70%; inactive means the rest.

Take `COc1ccc(-c2c(C)c(C(=O)O)nc(-c3ccc4c(O)c(OC)c5c(c4n3)=NC(C)(C)N=5)c2N)c(O)c1OC`: the growth inhibition in test [1] (setting [7]) is 76% (active); in test [1] (setting [8]), 92% (active); in test [1] (at 50.0 µM), 75.1% (active); in test [2] (setting [7]), 20% (inactive); in test [2] (setting [8]), 68% (inactive); in test [2] (at 50.0 µM) it was 33% (inactive). For the same compound, the growth inhibition in test [3] (setting [7]) was 39% (inactive); in test [3] (setting [8]) it was 60% (inactive); in test [3] (at 50.0 µM) it was 41.4% (inactive); in test [4] (setting [7]), 16% (inactive); in test [4] (setting [8]) it was 76% (active); in test [4] (at 50.0 µM) it was 47% (inactive). Moreover, the growth inhibition in test [5] (setting [7]) was -1% (inactive); in test [5] (setting [8]), 7% (inactive); in test [5] (at 50.0 µM) it was 19.9% (inactive); in test [6] (setting [7]), 59% (inactive); in test [6] (setting [8]), 87% (active); in test [6] (at 50.0 µM) it was 61.5% (inactive).
Regarding `Fc1ccc(NP(=S)(Nc2ccc(F)cc2F)Nc2ccc(F)cc2F)c(F)c1`, the growth inhibition in test [1] (setting [7]) is 33% (inactive); in test [1] (setting [8]) it was 99% (active); in test [1] (at 50.0 µM) it was 99.2% (active); in test [2] (setting [7]), 42% (inactive); in test [2] (setting [8]), 99% (active); in test [2] (at 50.0 µM) it was 99.3% (active). Besides, the growth inhibition in test [3] (setting [7]) is 39% (inactive); in test [3] (setting [8]), 99% (active); in test [3] (at 50.0 µM), 99% (active); in test [4] (setting [7]), 56% (inactive); in test [4] (setting [8]), 99% (active); in test [4] (at 50.0 µM), 98.7% (active). Also, the growth inhibition is 26% (inactive) in test [5] (setting [7]); 99% (active) in test [5] (setting [8]); 98.8% (active) in test [5] (at 50.0 µM); 30% (inactive) in test [6] (setting [7]); 98% (active) in test [6] (setting [8]); 99.2% (active) in test [6] (at 50.0 µM).
Take `c1cnc2c(c1)ccc1cccnc12`: the growth inhibition is 58% (inactive) and 14% (inactive) in test [1] (setting [7]); 97% (active) and 99% (active) in test [1] (setting [8]); 99.5% (active) and 99.2% (active) in test [1] (at 50.0 µM); 32% (inactive) and 27% (inactive) in test [2] (setting [7]); 99% (active) in test [2] (setting [8]); 99.2% (active) and 98.9% (active) in test [2] (at 50.0 µM). Besides, the growth inhibition in test [3] (setting [7]) is 50% (inactive) and 13% (inactive); in test [3] (setting [8]), 98% (active); in test [3] (at 50.0 µM) it was 98.3% (active) and 99% (active); in test [4] (setting [7]), 6% (inactive) and -24% (inactive); in test [4] (setting [8]) it was 98% (active) and 90% (active); in test [4] (at 50.0 µM) it was 98% (active) and 96.2% (active). For the same compound, the growth inhibition was 42% (inactive) and 4% (inactive) in test [5] (setting [7]); 98% (active) and 99% (active) in test [5] (setting [8]); 98.8% (active) and 99% (active) in test [5] (at 50.0 µM); 52% (inactive) and 17% (inactive) in test [6] (setting [7]); 97% (active) and 98% (active) in test [6] (setting [8]); 98.8% (active) in test [6] (at 50.0 µM).
As to `O=[N+]([O-])/C=C/c1ccccc1`, the growth inhibition in test [1] (setting [7]) is 94% (active); in test [1] (setting [8]) it was 99% (active); in test [1] (at 50.0 µM) it was 98% (active); in test [2] (setting [7]), 85% (active); in test [2] (setting [8]) it was 100% (active); in test [2] (at 50.0 µM), 99.2% (active). The growth inhibition in test [3] (setting [7]) is 62% (inactive); in test [3] (setting [8]) it was 99% (active); in test [3] (at 50.0 µM) it was 98% (active); in test [4] (setting [7]) it was 64% (inactive); in test [4] (setting [8]), 100% (active); in test [4] (at 50.0 µM), 98.3% (active). Further, the growth inhibition in test [5] (setting [7]) was 85% (active); in test [5] (setting [8]) it was 99% (active); in test [5] (at 50.0 µM), 96.4% (active); in test [6] (setting [7]) it was 71% (active); in test [6] (setting [8]), 100% (active); in test [6] (at 50.0 µM) it was 98.1% (active).
On to `O=[N+]([O-])c1cccc(N=Cc2ccc(N(CCCl)CCCl)cc2)c1`, for which the growth inhibition is 4% (inactive) in test [1] (setting [7]); 53% (inactive) in test [1] (setting [8]); 66% (inactive) in test [1] (at 50.0 µM); 2% (inactive) in test [2] (setting [7]); 64% (inactive) in test [2] (setting [8]); 21.9% (inactive) in test [2] (at 50.0 µM). Moreover, the growth inhibition in test [3] (setting [7]) was 3% (inactive); in test [3] (setting [8]), 63% (inactive); in test [3] (at 50.0 µM), 44.4% (inactive); in test [4] (setting [7]) it was 2% (inactive); in test [4] (setting [8]) it was 54% (inactive); in test [4] (at 50.0 µM), 26.1% (inactive). The growth inhibition in test [5] (setting [7]) is 3% (inactive); in test [5] (setting [8]) it was 74% (active); in test [5] (at 50.0 µM), 8% (inactive); in test [6] (setting [7]) it was 7% (inactive); in test [6] (setting [8]), 74% (active); in test [6] (at 50.0 µM), 60% (inactive).
With `OC(c1cc2c(c3ccccc13)CCCC2)C1CCCCN1` (centres undefined), the growth inhibition was -4% (inactive) in test [1] (setting [7]); 17% (inactive) in test [1] (setting [8]); 64.5% (inactive) in test [1] (at 50.0 µM); -1% (inactive) in test [2] (setting [7]); 12% (inactive) in test [2] (setting [8]); 42.4% (inactive) in test [2] (at 50.0 µM). Besides, the growth inhibition is 3% (inactive) in test [3] (setting [7]); 47% (inactive) in test [3] (setting [8]); 68% (inactive) in test [3] (at 50.0 µM); 1% (inactive) in test [4] (setting [7]); 21% (inactive) in test [4] (setting [8]); 79.7% (active) in test [4] (at 50.0 µM). The growth inhibition in test [5] (setting [7]) was 0% (inactive); in test [5] (setting [8]) it was 18% (inactive); in test [5] (at 50.0 µM), 59% (inactive); in test [6] (setting [7]) it was 0% (inactive); in test [6] (setting [8]), 41% (inactive); in test [6] (at 50.0 µM), 95.5% (active).
For `Clc1ccc2c(NCCCCN3OC3c3ccccc3)ccnc2c1` (centres undefined), the growth inhibition was 30% (inactive) in test [1] (setting [7]); 67% (inactive) in test [1] (setting [8]); 58.2% (inactive) in test [1] (at 50.0 µM); 22% (inactive) in test [2] (setting [7]); 56% (inactive) in test [2] (setting [8]); 48.6% (inactive) in test [2] (at 50.0 µM). Further, the growth inhibition in test [3] (setting [7]) is 23% (inactive); in test [3] (setting [8]), 57% (inactive); in test [3] (at 50.0 µM), 67.5% (inactive); in test [4] (setting [7]) it was 11% (inactive); in test [4] (setting [8]), 32% (inactive); in test [4] (at 50.0 µM), 11.3% (inactive). The growth inhibition in test [5] (setting [7]) is 24% (inactive); in test [5] (setting [8]), 43% (inactive); in test [5] (at 50.0 µM), 34.2% (inactive); in test [6] (setting [7]) it was 30% (inactive); in test [6] (setting [8]), 84% (active); in test [6] (at 50.0 µM) it was 35.2% (inactive).
For `O=C1C=CC(=O)c2c(O)ccc(O)c21`, the growth inhibition in test [1] (setting [7]) was 99% (active) and 16% (inactive); in test [1] (setting [8]) it was 17% (inactive) and 93% (active); in test [1] (at 50.0 µM) it was 89.1% (active) and 64% (inactive); in test [2] (setting [7]), 99% (active) and -14% (inactive); in test [2] (setting [8]) it was 14% (inactive) and 95% (active); in test [2] (at 50.0 µM), 91.5% (active) and 68.8% (inactive). Besides, the growth inhibition was 97% (active) and -5% (inactive) in test [3] (setting [7]); 19% (inactive) and 95% (active) in test [3] (setting [8]); 91% (active) and 80.3% (active) in test [3] (at 50.0 µM); 98% (active) and 20% (inactive) in test [4] (setting [7]); 16% (inactive) and 93% (active) in test [4] (setting [8]); 88.8% (active) and 77.7% (active) in test [4] (at 50.0 µM). The growth inhibition in test [5] (setting [7]) is 99% (active) and 11% (inactive); in test [5] (setting [8]) it was 80% (active) and 93% (active); in test [5] (at 50.0 µM), 89.6% (active) and 79.1% (active); in test [6] (setting [7]) it was 99% (active) and -4% (inactive); in test [6] (setting [8]), 21% (inactive) and 92% (active); in test [6] (at 50.0 µM), 88.4% (active).
